An excerpt weighted towards active compounds, which were near 21% of everything screened.
CHX counter: Cycloheximide Counterscreen for Small Molecule Inhibitors of Shiga Toxin; cell reporter, cycloheximide protein synthesis inhibition counterscreen; max response, %; 300,000 compounds, 12% hits; AID 2314, 2010; in the data active means max response mostly above about 13%, no sharp cut-off; inactive means mostly below about 14%; further: read at 38.3 µM for the half of the compounds with a filed dose
Shiga toxin inh: A qHTS for Small Molecule Inhibitors of Shiga Toxin | Vero cells, Shiga toxin protein synthesis inhibition reporter | inhibition, % at 38.7 µM | 290,000 compounds, 9.2% hits | AID 2315, 2010; in the data active means inhibition mostly above about 28%, no sharp cut-off; inactive means mostly below about 43%
NS1 function inh: qHTS Assay for Inhibitors of Influenza NS1 Protein Function. Potency, µM (highest dose often 46.1 µM). 270,000 compounds, 0.4% hits; calls by dose curve; further: actives are rising curves; nearly all actives have a fitted effect of over 50% in size
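In this qHTS, NS1 from influenza A is expressed in budding yeast, where it slows growth. Cells are switched from glucose to 2% galactose medium (pH 6.0, -URA), treated with compound, and growth recovery is read at OD600.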
Pf growth 96h: Primary qHTS for delayed death inhibitors of the malarial parasite plastid, 96 hour incubation; P. falciparum luciferase reporter growth, 96 h; Potency, µM (highest dose often 28.7 µM), usual class: inhibitors; 320,000 compounds, 6.9% hits
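P. falciparum expressing integrated firefly luciferase, in erythrocytes at 2% hematocrit, 0.05% parasitemia, incubated with compounds 96 h at 37 C, 5% CO2. Growth inhibition read as loss of luminescence; two-generation exposure targets delayed-death apicoplast inhibitors.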
Pf growth 48h: Primary qHTS for delayed death inhibitors of the malarial parasite plastid, 48 hour incubation. P. falciparum luciferase growth in erythrocytes, 48 h. Potency, µM (doses to about 28.7 µM), most hits filed as inhibitors. 310,000 compounds, 5.9% hits. AID 504832, 2011
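Here the parasites carry a stable luciferase gene and grow inside erythrocytes in Albumax-based RPMI medium with compound for one erythrocytic cycle. Activity is scored as loss of luminescent signal.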
Each line names hits and unclear results; the compound was inactive in the other large screens. Unless noted, the call rests on the fitted dose curve; in most records, active means well fitted inhibition curve with a large enough effect; inconclusive means small, poorly fitted or top-dose-only effect, or another doubt; inactive means no such curve, though single readings can be large or run the other way.

COc1ccc(/C=C/C(=O)N(C)C2CCS(=O)(=O)C2)cc1 (configuration not stated)	none (no result: CHX counter, Shiga toxin inh, NS1 function inh)
CCC(=O)Nc1ccc(C(=O)OCc2ccccc2Cl)cc1	CHX counter 33 (no result: Pf growth 48h)
O=C(Nc1ccc(S(=O)(=O)N2CCOCC2)cc1)c1ccc(CN2CCc3ccccc3C2)cc1	Pf growth 48h 11.7µM
CCC(=O)Oc1ccc(NC(=O)CSCc2ccccc2)cc1	CHX counter 24.9, Shiga toxin inh 96.4
COc1ccc(CCNC(=O)COc2cc(O)c3c(c2)OC(C)(C)CC3=O)cc1OC	Pf growth 96h inconclusive, Pf growth 48h inconclusive
COc1ccc2nc(SCC(=O)NC3(C#N)CCCCC3)[nH]c2c1	none (no result: CHX counter, Shiga toxin inh, NS1 function inh)
Fc1ccc(-n2cc(-c3ccccc3)c3c(NN4CCOCC4)ncnc32)cc1	Pf growth 96h inconclusive, Pf growth 48h 15µM
S=c1[nH]nc(-c2ccccn2)n1/N=C/c1ccc(-c2ccccc2Cl)o1	none (no result: NS1 function inh)
CC(C)(C)C(=O)COC(=O)c1cc2ccccc2cc1O	CHX counter 25 (no result: Pf growth 96h)
O=c1cc2[nH]c3ccccc3c(=O)n2nc1-c1ccccc1	CHX counter 24.9 (no result: Pf growth 96h)
COc1ccc(NC(=O)CSc2ccc3nnc(-c4cccnc4)n3n2)c(OC)c1	Pf growth 48h inconclusive (no result: NS1 function inh)
COc1cccc(C(N)CC(=O)O)c1 (configuration not stated)	Pf growth 96h 8.28µM
CC(=O)c1cccc(Nc2cc(C)nc3ccc(C)cc23)c1	Pf growth 96h inconclusive, Pf growth 48h 4.1µM
COc1ccc(CCN2C(=O)NC(NS(=O)(=O)c3ccc(Cl)cc3)(C(F)(F)F)C2=O)cc1OC (configuration not stated)	none (no result: NS1 function inh)
O=C(Nc1ccc(F)c(F)c1)c1ccccc1	none (no result: CHX counter, Shiga toxin inh, NS1 function inh)
Cc1ccc(C(=O)Nc2cccc(C(=O)N/N=C/c3ccccc3F)c2)cc1	CHX counter 47.0, Shiga toxin inh 71.7, Pf growth 96h inconclusive
CCN(CC)CCn1c(NCc2ccc(C)o2)nc2ccccc21	Pf growth 96h inconclusive (no result: Pf growth 48h)
Cc1cc(C)n(-c2ccc(C(=O)N3CC(C)OC(C)C3)cc2)n1 (configuration not stated)	none (no result: NS1 function inh)
O=C(CSc1cn(CCNC(=O)c2cccs2)c2ccccc12)NCc1ccccc1	CHX counter 11.1, Pf growth 48h inconclusive
COc1ccc(OC)c(NC(=O)CC2Oc3ccccc3NC2=O)c1 (configuration not stated)	CHX counter 14
CCC(=O)Nc1ccc(C(=O)c2ccccc2)cc1	CHX counter 20
CC(NCC1COc2ccccc2O1)C1COc2ccccc2O1 (configuration not stated)	none
Cc1nc(C)c(N)c(=O)[nH]1	Pf growth 96h inconclusive, Pf growth 48h inconclusive (no result: NS1 function inh)
Cc1cc(OCC(=O)NCc2ccccn2)c2c(C)c(C)c(=O)oc2c1	Pf growth 96h inconclusive, Pf growth 48h inconclusive
CCOC(=O)CSc1nc(N)c(C(=O)Nc2ccc(N(C)C)cc2)s1	Pf growth 96h inconclusive
Cn1c(=O)n(C)c2cc(S(=O)(=O)N3CCN(c4ccccc4)CC3)ccc21	none
COc1ccc(N2CCN(C(=O)NC34CC5CC(CC(C5)C3)C4)CC2)cc1	Pf growth 96h 5.2µM (no result: Pf growth 48h)
Cc1ccc(-n2c(C)nc3c(cnn3-c3ccc(F)cc3)c2=O)cc1	none
O=C(NCCO)/C(=C/c1ccc(Br)cc1)NC(=O)c1cccs1	none
O=C(Nc1ccc(N2CCCCC2)cc1)c1cccnc1Cl	CHX counter 33.3, Shiga toxin inh 72.4, Pf growth 96h inconclusive (no result: Pf growth 48h)
CCOCCCN1C(=O)CN(C2CCC(C)CC2)C(=O)C1c1ccc(C)cc1 (configuration not stated)	Pf growth 48h inconclusive (no result: NS1 function inh)
Cc1ccc2[nH]c(CNC(=O)c3ccccc3F)cc2c1	CHX counter 28.6, NS1 function inh inconclusive, Pf growth 96h inconclusive
COC(=O)/C(C#N)=C1/C=Cc2ccccc2N1C	CHX counter 25.6, Shiga toxin inh 61.0
Cc1ccc(C)c(NC(=O)CN(C)C(=O)c2oc3c(Cl)cccc3c2C)c1	Pf growth 96h 2.9µM, Pf growth 48h 4.1µM (no result: CHX counter, Shiga toxin inh, NS1 function inh)
COc1cccc(S(=O)(=O)NCc2ccc(C(=O)Nc3cccc(Cl)c3)cc2)c1	Pf growth 96h 9.3µM (no result: Pf growth 48h)
COc1ccc(-c2ccc(/C=N/NC(=O)Cc3nnc(N)s3)o2)cc1Cl	Pf growth 48h inconclusive
COc1cc(C(=O)OCC(=O)c2ccccc2)cc2c1OCCO2	none (no result: CHX counter, Shiga toxin inh, NS1 function inh)
Cc1cc(C)nc(NS(=O)(=O)c2ccc(NC(=O)C3COc4ccccc4O3)cc2)n1 (configuration not stated)	Pf growth 96h inconclusive
NC(=O)NC(c1ccccc1)c1cccc2ccccc12 (configuration not stated)	NS1 function inh inconclusive (no result: Pf growth 48h)
O=C(NCC1OCCc2ccccc21)c1cc(COc2c(F)cccc2F)on1 (configuration not stated)	CHX counter 35, Shiga toxin inh 49, Pf growth 96h 13µM
CCN1CCN(c2ccc(S(=O)(=O)N3CCOCC3)cc2NC(=O)c2ccc(Cl)cc2Cl)CC1	Pf growth 96h inconclusive, Pf growth 48h 13.1µM (no result: CHX counter, Shiga toxin inh, NS1 function inh)
COc1ccc(C(CCN2CCCCC2)c2c(O)cc(OC)cc2OC)cc1 (configuration not stated)	Pf growth 96h 0.465µM, Pf growth 48h 0.657µM
Cc1cc(OCC(=O)N2CCCCCC2)ccc1[N+](=O)[O-]	CHX counter 43
CNC1C(O)C(OC2C(NC(=O)C(O)CN)CC(N)C(OC3OC(CN)C(O)C(O)C3O)C2O)OCC1(C)O (configuration not stated)	none (no result: CHX counter, Shiga toxin inh, NS1 function inh)
COc1ccc(-n2c(COc3cccc4ccccc34)nnc2SCC#N)cc1	Pf growth 48h 13.1µM
Cc1nc2nc(C)c(NS(=O)(=O)c3ccc(CC(C)C)cc3)c(=O)n2[nH]1	none
Cc1cc(O)ccc1Cl	none (no result: CHX counter, Shiga toxin inh, NS1 function inh)
Cc1nc(OCC(C)C)c2sc3nc4c(cc3c2n1)COC(C)(C)C4	CHX counter 20, Shiga toxin inh 60
Cc1ccccc1C(=O)Nc1cccc(NC(=O)c2ncn[nH]2)c1	none
Cc1ccc2c(c1)cc(CN(Cc1ccccc1)C(=O)N(C)C)c1nnnn12	none (no result: CHX counter, Shiga toxin inh, Pf growth 96h, Pf growth 48h)
COc1cccc(CN(C)C(=O)CCc2nnc(-c3ccsc3)o2)c1	Pf growth 96h inconclusive, Pf growth 48h 10µM
Cc1ccc(SC[C@H](CC(C)C)N2CCN(C)CCC2=O)cc1	CHX counter 38, Shiga toxin inh 84
CCOC(=O)c1c(C)[nH]c(C=Nc2ccccc2)c1O	Pf growth 96h 9.3µM
Cc1sc2ncnc(OCC(=O)Nc3ccc4c(c3)OCCO4)c2c1C	none (no result: Pf growth 48h)
C/C(=N\NC(=O)c1ccc(N/N=C(\C)c2ccc(O)cc2)cc1)c1ccc(O)cc1	CHX counter 40, Shiga toxin inh 68
COc1ccc(CCN(C(=O)C(F)(F)F)C(C(=O)NC2CCCCC2)c2ccc(C)s2)cc1 (configuration not stated)	Pf growth 96h 8.28µM, Pf growth 48h inconclusive
O=C(Nc1ccccc1C(=O)Nc1ccc(Cl)cc1)c1cccnc1	none
CN(CC(=O)O/N=C(\N)c1cccc([N+](=O)[O-])c1)S(=O)(=O)c1ccccc1	none (no result: Pf growth 96h)
Oc1ccc(-c2csc(Nc3ncccn3)n2)c(O)c1	CHX counter 59, Shiga toxin inh 88 (no result: NS1 function inh)
O=C(Nc1ccc(CN2CCOCC2)cc1)c1cc2ccccc2o1	CHX counter 34, Shiga toxin inh 64 (no result: Pf growth 96h)
C=CCNC(=O)c1ccc(N(Cc2ccc(Cl)cc2)S(C)(=O)=O)cc1	none (no result: Shiga toxin inh)
CCCCCCCCCCCC(CC1OC(=O)C1CCCCCC)OC(=O)C(CC(C)C)NC=O (configuration not stated)	Pf growth 96h 1.5µM, Pf growth 48h 1.1µM (no result: CHX counter, Shiga toxin inh, NS1 function inh)
O=C(CCCc1ccccc1)Nc1ccccn1	CHX counter 19, Shiga toxin inh 74

Screening data deposited in PubChem by National Center for Advancing Translational Sciences (NCATS).
